Jurkat NFkB inh: inhibitors of the PMA/ionomycin-induced NF-kB reporter in Jurkat cells; PMA/ionomycin-induced NF-kB luciferase reporter, luminescence; inhibition, % at 4 µM; 0.53% of 330,000 active; in the data active = inhibition above about 50%
Gli-Sufu antag: antagonists of Gli-Sufu signaling; Sufu-KO-LIGHT fibroblasts, Gli luciferase reporter luminescence; 0.74% of 340,000 active; inhibition, % at 5 µM;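 active = inhibition above about 55%, limit read from the data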;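 note: 0% = DMSO-treated cells and 100% = wells with medium but no cells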
Beta apoptosis: blocks beta cell apoptosis. INS-1E cytokine-induced death, ATP luminescence, 48 h; percent of positive-control rescue, neutral wells zero. protection from apoptosis, % (concentration not given with the values). 0.8% of 300,000 active. AID 435005;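 active = Every replicate reaches about 75%, or at least half do and their mean reaches it too, limit read from the data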;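 note: 0% = cytokine-treated negative control wells and 100% = positive control rescue; higher means more ATP so stronger rescue from cytokine killing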
Mdm2-MdmX inh: inhibitors of human Mdm2/MdmX interaction | O15151+Q00987 | SaOS-2 split-luciferase Mdm2/MdmX complementation, luminescence | inhibition, % at 8 µM | 3% of 330,000 active | AID 485346;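 active = inhibition of at least 50% at 8 µM in the primary screen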
CSC inhib: cancer stem cell inhibition. inhibition, % at 7.5 µM. cancer stem cell-like cells viability, luminescence. 1.1% of 300,000 active; in the data active = inhibition above about 75%; tested in HMLE shEcad cells
697 NFkB inh: inhibitors of the PMA/ionomycin-induced NF-kB reporter in 697 B cells; 697 B-cell NF-kB luciferase reporter, 16 h; inhibition, % at 4 µM; 0.33% of 330,000 active; AID 435022; in the data active = inhibition above about 35%
Mdm2-MdmX conf: confirmation of human Mdm2/MdmX interaction inhibitors | shares compounds with Mdm2-MdmX inh | Mdm2-MdmX binding, luminescent assay | inhibition, % at 8 µM | 55% of 10,000 active | AID 489028; in the data active = inhibition above about 40%
FLuc counter: full-length luciferase inhibition in Mdm2/MdmX counter-screen; SaOS-2 full-length luciferase counterscreen, luminescence; shares compounds with Mdm2-MdmX inh; AID 504607; 77% of 6,200 active; inhibition, % at 8 µM;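 active = mean inhibition at 8 µM reaching about 37%, which flags the compound as non-specific, limit read from the data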;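 note: p53-null SaOS-2 cells with luciferase driven by a doxycycline-inducible promoter; compound on cells about two nights before reading with doxycycline added after day one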
Active calls of the source: *; . = no result given. Hits are enriched below; roughly 4.5% of the tested compounds scored in any of these assays.

SMILES	Jurkat NFkB inh	Gli-Sufu antag	Beta apoptosis	Mdm2-MdmX inh	CSC inhib	697 NFkB inh	Mdm2-MdmX conf	FLuc counter
COc1ccc(-c2nnc(SCc3nc4ccccc4c(=O)[nH]3)o2)cc1	-32	2	-8	73*	-11	-26	58*	105*
O=C(CCS(=O)(=O)Cc1ccccc1)Nc1nc2c(s1)CCCC2	8	-5	-11	56*	47	-13	63*	61*
COC(=O)c1c(NC(=O)c2nc3ccccc3s2)sc2c1CC(C)(C)NC2(C)C	0	16	.	98*	68	-13	64*	53*
Cc1cccc(-c2cc3nc(C)cc(NCCCn4ccnc4)n3n2)c1	-11	2	5	17	3	0	.	.
O=C(CCS(=O)(=O)c1ccc(F)cc1)Nc1nc(-c2ccncc2)cs1	-20	5	-12	89*	59	-25	68*	34
Oc1ccc(Cc2ccccc2)c2cccnc12	.	-15	.	.	.	.	.	.
CC(NC(=O)COC(=O)COc1cccc2c1OC(C)(C)C2)c1ccccc1 (stereo not given)	12	2	.	1	-7	-12	.	.
OC[C@H]1O[C@H](OC[C@H]2OC(O)[C@H](O)[C@@H](O)[C@@H]2O)[C@H](O)[C@@H](O)[C@@H]1O (stereo not given in full)	11	-1	2	16	-7	12	.	.
Cc1ccc(S(=O)(=O)N(C)C[C@@H]2Oc3ccc(NC(=O)CCC(F)(F)F)cc3CC(=O)N([C@@H](C)CO)C[C@@H]2C)cc1	-5	10	0	59*	64	-38	57*	63*
COc1cc2ccccc2cc1C(=O)NNC(=O)c1ccccc1O	3	.	7	56*	13	-23	48*	40*
Cc1cc(NC(=O)COc2ccc(Cl)cc2Cl)n(-c2ccccc2)n1	10	5	7	-1	-3	5	.	.
CC(=O)Nc1nonc1NC(C)=O	-8	-1	-11	-21	3	24	.	.
COC(=O)CSC1=C(C#N)C(c2ccc(C)o2)CC(=O)N1 (stereo not given)	26	-3	-2	58*	-18	-16	47*	73*
COc1cc(C(=O)ON=C2C3CC4CC(C3)CC2C4)cc(OC)c1OC	6	-3	8	95*	-2	-35	27	.
CC(=O)c1cccc(NC(=O)Nc2ccc(C(=O)N3CCCC3)cc2)c1	-2	-6	8	52*	-2	-2	37	.
O=C(COc1ccc(F)cc1Cl)Nc1nc(-c2ccccn2)cs1	-2	.	8	74*	39	-5	70*	34
CN(C)CCn1c(=O)n(C2CCCCC2)c(=O)c2c3c(sc21)CCCCC3	6	10	-6	59*	34	21	45*	65*
COCCNC(=O)c1cc2c(=O)n3cccc(C)c3nc2n1C	47	-7	.	25	34	-12	.	.
Cc1ccc(N2CCN(C(=O)C3CCCN(c4ncnc5c4nc4n5CCCCC4)C3)CC2)c(C)c1 (stereo not given)	5	43	11	72*	32	-55	39	56*
O=C(Cc1ccccc1[N+](=O)[O-])OCc1cccc([N+](=O)[O-])c1	-10	.	3	13	0	13	.	.
CCc1ccc(/C=C2\SC(=S)N(CCC(=O)N3CCN(C)CC3)C2=O)cc1	13	9	-23	40	56	-23	.	.
CCn1c(=O)c2cc(C(=O)NCCC(C)C)sc2c2ccccc21	-11	.	2	47	32	15	.	.
O=C(c1ccc(Cl)c(S(=O)(=O)N2CCOCC2)c1)N1CCc2ccccc2C1	-13	10	-12	23	-7	15	.	.
CN(CCC#N)C(=O)COC(=O)c1ccccc1C(=O)c1ccc(Cl)c([N+](=O)[O-])c1	.	11	-5	.	44	.	.	.
Cc1ccc2oc(Nc3nc(-c4ccccc4)cc(=O)[nH]3)nc2c1	27	-3	.	97*	.	-36	21	.
SMILES	Jurkat NFkB inh	Gli-Sufu antag	Beta apoptosis	Mdm2-MdmX inh	CSC inhib	697 NFkB inh	Mdm2-MdmX conf	FLuc counter
O=C(NCC(=O)N1CCN(S(=O)(=O)c2ccccc2C(F)(F)F)CC1)c1sc2ccccc2c1Cl	6	2	3	57*	10	0	33	.
N=c1c(C(=O)NCC2CCCO2)cc2c(=O)n3ccccc3nc2n1Cc1ccccc1Cl (stereo not given)	-7	43	26	64*	-12	-194	26	.
CC(O)CNCCNCc1c(OCc2ccccc2)ccc2ccccc12 (stereo not given)	-11	-5	6	31	13	8	.	.
CCC(COC)NCc1cn(-c2ccc(OC)cc2)nc1-c1cccc(F)c1 (stereo not given)	-7	4	1	33	-4	9	.	.
CCCCc1cc(=O)oc2c(CN(C)C)c(O)ccc12	-16	6	.	-14	19	-17	.	.
Cc1ccc(S(=O)(=O)N2CCCC(c3nc4c(nnn4Cc4ccc5c(c4)OCCO5)c(=O)[nH]3)C2)cc1 (stereo not given)	-5	-8	4	34	4	-2	.	.
COc1ccc(-c2sc3ccccc3c2-c2ccc(OCCN(C)C)cc2)cc1	-10	-7	76*	100*	142*	20	49*	14
Cc1cc(OCC(=O)NCCc2ccc(Cl)cc2)c2c(C)cc(=O)oc2c1	16	.	10	7	-4	-14	.	.
Cc1ccccc1OCc1nc2ccccc2c(=O)n1/N=C/c1c[nH]c2ccccc12	-11	1	7	37	12	-4	.	.
COc1ccc(/C=C/c2nc3ccccc3c(=O)o2)cc1	31	71*	-6	88*	9	-37	84*	63*
COc1ccc(C(=O)C2CCCN(S(=O)(=O)c3ccc(C(C)=O)cc3)C2)c(C)c1 (stereo not given)	7	35	23	6	-5	-34	.	.
O=C(Cn1ncc(Cl)c(Cl)c1=O)N1CCN(S(=O)(=O)c2ccc3ccccc3c2)CC1	-9	-4	14	100*	102*	-42	100*	53*
CCC(C)CCN1C(N(C)C)=NC[C@@H]1Cc1ccccc1 (stereo not given in full)	-8	12	-8	-26	-9	-6	.	.
CCN(CC)CCNC(=O)c1ccc(NC(=O)C2CCN(c3ncnc4sc(C)c(C)c34)CC2)cc1	7	4	0	91*	11	-42	61*	22
O=C(CCl)N1CCN2C(=O)c3ccccc3C12c1ccc(Cl)cc1 (stereo not given)	-5	3	13	100*	59	-3	48*	28
COc1ccc(CCN2C(=O)CC(NNc3ccc([N+](=O)[O-])cc3)C2=O)cc1OC (stereo not given)	-1	-4	.	13	.	26	.	.
CC(C)NC(=O)C(c1ccc(F)cc1)N(C(=O)CCC(=O)Nc1ccccn1)C1CCCC1 (stereo not given)	-11	7	-8	12	5	6	.	.
COC(=O)c1ccc(/C=C2\SC(=S)N(CCCC(=O)N3CCOCC3)C2=O)cc1	.	7	.	.	.	.	.	.
